According to PubChem BioAssay (NCATS):
Inconclusive results are not listed. Activity calls are given as the source filed them. The call rests on the fitted dose curve; in most records, active means well fitted cell-killing curve with a large enough effect; inconclusive means small, poorly fitted or top-dose-only effect; inactive means flat fitted curve, though single readings scatter.

assay: UWB1.289 Cancer Cell Toxicity qHTS against the NCATS CANVASS Library (AID 1347347); settings: UWB1.289 viability, CellTiter-Glo luminescence, 72 h; series mostly up to 38.3 µM; further: nearly all actives have a fitted effect of over 60% in size
Text: Natural products and their derivatives continue to be wellsprings of nascent therapeutic potential. However, many laboratories have limited resources for biological evaluation, leaving their previously isolated or synthesized compounds largely or completely untested. To address this issue, the Canvass library of natural products was assembled (https://tripod.nih.gov/canvass), in collaboration with academic and industry researchers, for quantitative high-throughput screening (qHTS) across a diverse set of cell-based and biochemical assays. The pure (>85% purity by liquid chromatography/mass spectrometry [LC/MS]) Canvass library of 346 natural products were submitted by 45 academic laboratories and companies around the world. We collected pure natural products to circumvent deconvolution and structure elucidation due to time and resource limitations. The library was formatted into 1536-well plates and evaluated in 50 qHTS (in an 11-pnt concentration series) bioassays with broad scope of disease-relevant mechanisms. The resulting data set from 50 different assays was then systematically analyzed to identify overall trends and specific natural products with interesting biological activities. Reported herein are the results of each individual qHTS and their corresponding assay protocol. National Center for Advancing Translational Sciences (NCATS), Rockville, MD National Institute of Health (NIH), Bethesda, Maryland
Cancer Cell Toxicity protocol for cell lines COV-362, OV-KATE, OV-SAHO, UWB1.289, UWB1.289-WTBRCA1, HEK-293, HPAF-II, Panc-1005, SW1088, or U-118MG. 1. In a 1536 well, white solid bottom tissue culture plates (Corning 7494), corresponding cells (COV-362, OV-KATE, OV-SAHO, UWB1.289, UWB1.289-WTBRCA1, HEK-293, HPAF-II, Panc-1005, SW1088, or U-118MG) were dispensed in each well at a final concentration of 1000 cells / well (6uL volume) using the Multidrop Combi (Thermo Fisher Scientific) dispenser. 2. The plates were incubated for 4 hours at 37 degrees C/5% CO2/95% Rh. 3. Compounds were pin transferred (~23nL volume) via Wako Pin-tool (Wako Automation, Richmond VA) equipped with a 1536 pin head. The assay plates were treated with compounds in an 11-pnt concentration series with a final concentration range of […] to 85uM. 4. Bortezomib was used as a single dose control (0.5mM column 4, rows 1 - 32) at a final concentration of 1.9uM and as a 16pnt titration (1mM; 1:2 dilution; 16-points; n = 2; column 3, rows 1 - 32) with final concentration range of 0.1nM - 3.8uM. 5. The assay plates were incubated for 72 hours at 37 degrees C/5% CO2/95% Rh. 6. 3uL CellTiter-Glo detection reagent was then added to the plates (columns 2 - 48, rows 1 - 32) and incubated at room temperature for additional 15min. 7. Luminescence signal was acquired via the ViewLux plate reader (PerkinElmer) using a clear filter, 2 second exposure and 2x binning settings.
Potency means the concentration at half of the fitted maximal effect.

Question: Which Potency does the source give for `C[C@]12CC(O)C3[C@@H](CCC4C[C@@H](O)CC[C@@]43CO)[C@@]1(O)CC[C@@H]2C1=CC(=O)OC1` (some centres undefined) here?
Answer: 13.3 µM (active)

Question: With `O[C@H]1C=C[C@@]23CCN(Cc4cc5c(cc42)OCO5)[C@@H]3C1` as the compound, how does the Potency read?
Answer: 11.8 µM (active)

Question: For `c1ccc2nc3c(cc2c1)[nH]c1ccccc13`, which Potency is on record?
Answer: inactive

Question: With `CC[C@]12C=CCN3CC[C@]4(C(=C(C(=O)OC)C1)Nc1ccccc14)[C@@H]32` as the compound, how does the Potency read?
Answer: inactive

Question: Which Potency does the source give for `C/C=C1/CN2CC[C@]34C(=C(C(=O)OC)[C@H]1C[C@H]23)Nc1ccccc14` here?
Answer: inactive

Question: Which Potency does the source give for `CO[C@@]12c3c(C)cc(O)c4c(=O)occ(c34)C(=O)[C@@H]1[C@]13COC(=O)c4c(O)cc(C)c(c41)C(=O)[C@H]2[C@@H]3OC(C)=O` here?
Answer: 5.94 µM (active)

Question: With `C=CC(C)(C)[C@@]12C[C@H]3C(=O)N/C(=C\c4cnc[nH]4)C(=O)N3[C@@H]1Nc1ccccc12` as the compound, how does the Potency read?
Answer: inactive

Question: Which Potency does the source give for `C/C=C/[C@@H]1[C@H]2C[C@@H](C)CC[C@@H]2C(C)=C[C@H]1C(=O)c1c(O)c(-c2ccc(O)cc2)c[nH]c1=O` here?
Answer: 21.1 µM (active)

Question: Which Potency does the source give for `C/C(=C\[C@H](C)C(=O)C[C@H](O)CC1CC(=O)NC(=O)C1)[C@@H]1OC(=O)/C=C/CC/C=C/C=C/[C@@H]1C` here?
Answer: 0.118 µM (active)

Question: With `C=C[C@]12C=CCN3CC[C@@]4(c5ccccc5NC(=O)[C@@H]4C1)[C@@H]32` as the compound, how does the Potency read?
Answer: inactive

Question: For `C[N+](C)(C)CCc1c[nH]c2ccccc12`, which Potency is on record?
Answer: inactive

Question: For `C1=C2CCCN[C@H]2C2CC1[C@H]1CCCCN1C2` (some centres undefined), which Potency is on record?
Answer: inactive

Question: For `C=CC(C)(C)[C@@]12C[C@H]3C(=O)N/C(=C/c4cnc[nH]4)C(=O)N3[C@@H]1Nc1ccccc12`, which Potency is on record?
Answer: inactive

Question: Which Potency does the source give for `CO[C@H]([C@@H](C)[C@H]1O[C@]1(C)C[C@H](C)/C=C/C=C(\C)[C@H]1O[C@@H](CC(=O)O)CC[C@@H]1C)[C@@H](C)O` here?
Answer: 0.0188 µM (active)

Question: Which Potency does the source give for `C[C@]12CCC3[C@@H](CC[C@@H]4C[C@@H](O)CC[C@]34CO)[C@@]1(O)CC[C@@H]2C1=CC(=O)OC1` (some centres undefined) here?
Answer: 1.18 µM (active)

Question: Which Potency does the source give for `C[C@]12CC(O)C3[C@@H](CC[C@@H]4C[C@@H](O)CC[C@]34CO)[C@@]1(O)CC[C@@H]2C1=CC(=O)OC1` (some centres undefined) here?
Answer: 4.2 µM (active)

Question: Which Potency does the source give for `CO[C@@H](/C=C/CC/C=C/C(=O)O)[C@@H](O)[C@H](C)/C=C(\C)[C@H](O)[C@H](C)C(=O)CCCC1CC(=O)NC(=O)C1` here?
Answer: inactive

Question: For `C=C(C)[C@H]1C(=O)c2c3c(cc4c5c(n1c24)[C@@]1(C)[C@@H](CC[C@H]2[C@](C)(/C=C/C=C(\C)C(=O)O)[C@@H](O)CC[C@@]21C)C5)C1=CC(C)(C)OC(C)(C)[C@H]1[C@@H]3O`, which Potency is on record?
Answer: 11.8 µM (active)

Question: For `C/C=C(\C)C(=O)O[C@@H]1[C@@H](O)[C@@H]2O[C@H]3[C@H](O[C@@H](CCCCC)CCCCCCC(=O)CCC(=O)OC[C@@H](O2)[C@H]1OC(=O)/C=C/c1ccccc1)O[C@H](C)[C@H](OC(C)=O)[C@@H]3O`, which Potency is on record?
Answer: 0.594 µM (active)
